Screening results (PubChem BioAssay)
This is a sample that favours compounds with a hit; in the whole collection about 2.3% have one here.
hiPSC survival = enhancers of human iPSC single-cell survival; AID 602274; survival enhancement, % at 20 µM; hiPSC single-cell survival, ATPlite luminescence; 100% = ROCK inhibitor wells, 0% = DMSO; 360,000 tested, 0.044% active; in the data active means survival enhancement above about 18%;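 further: cells exposed to compounds for 16 hours before the ATP read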
HIF-2a block = inhibitors of HIF-2a. 786-0 RCC cells HIF-2a reporter, luciferase luminescence, overnight. inhibition, % at 18.8 µM. AID 624352. 360,000 tested, 0.72% active;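 active means inhibition of the luminescence signal of 40% or more relative to plate controls, in a single-dose primary screen at 18.75 µM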
CF NFkB block = inhibitors of cystic fibrosis induced NF-kB; 360,000 tested, 0.86% active; inhibition, % at 5 µM; KKLEB NF-kB-GFP reporter, PAF-induced, GFP fluorescence overnight;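 active means at least 50% inhibition at 5 µM, scaled per plate between neutral and stimulator controls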;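 further: PAF is a Pseudomonas aeruginosa culture filtrate used as stimulus; plate controls were PAF-stimulated DMSO wells for no effect and unstimulated DMSO wells for full effect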
KKLEB cytotox = CF airway cell cytotoxicity counter-screen | KKLEB CF airway cells viability, ATPlite luminescence, overnight; hits give low values; cells stimulated with P. aeruginosa culture filtrate | activity change (cytotoxicity), % at 5 µM | 360,000 tested, 0.36% active;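 active means corrected activity change at or below -50% at 5 µM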
TWEAK Fn14 block = TWEAK-Fn14 signaling inhibition; 360,000 tested, 2% active; TWEAK-stimulated Fn14 reporter cells, luciferase luminescence, 8 h; inhibition, % at 10 µM; in the data active means inhibition above about 50%
LGR2 inh = inhibitors of bursicon-induced Drosophila LGR2 receptor cAMP signaling; HEK293 LGR2, CRE-luciferase, bursicon-stimulated, 4 h; inhibition, % at 9.99 µM; 380,000 tested, 0.35% active; AID 720647;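 active means drop in luminescence signal, shown as inhibition above about 50% in the replicate tests, limit read from the data, passing the limit was not always enough; inconclusive means probably only some replicates passing the limit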;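 further: agonist challenge used bursicon conditioned medium at about half maximal strength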
* marks the source's active call; other numbers are inactive results.

`Cc1ccc(C(C)C)c(OCc2ccc(C(=O)N/N=C/c3ccc(O)c(O)c3)cc2)c1` gave hiPSC survival -1.1, HIF-2a block 71.5*, CF NFkB block -1.3, KKLEB cytotox 14.4, TWEAK Fn14 block 62.0* and LGR2 inh -70.2.
Screening c1c2c(cc3sc(N4CCOCC4)nc13)OCO2 returned hiPSC survival 3.7, HIF-2a block -108.1, CF NFkB block 15.3, KKLEB cytotox -9.4 and TWEAK Fn14 block 40.7.
Screening CCOC(=O)c1cc(-c2ccccc2)sc1NC(=O)C(C)(C)C returned hiPSC survival 0.3, HIF-2a block 8.0, CF NFkB block -11.9, KKLEB cytotox 16.2 and TWEAK Fn14 block 95.6*.
Screening O=C(O)c1ccccc1N/N=C\c1ccnc2ccccc12 returned hiPSC survival -2.0, HIF-2a block 17.1, CF NFkB block 2.5, KKLEB cytotox -6.0 and TWEAK Fn14 block 90.0*.
Cc1ccn2cc(-c3ccc(Br)cc3)nc2c1 was read as hiPSC survival -0.9, HIF-2a block -44.6, CF NFkB block -27.0, KKLEB cytotox -47.3, TWEAK Fn14 block 73.4* and LGR2 inh 58.9*.
For C[C@@H]1CN([C@@H](C)CO)C(=O)Cc2cc(NC(=O)C3CC3)ccc2O[C@H]1CN(C)S(=O)(=O)c1ccc(Cl)cc1 the results were LGR2 inh 5.3.
For CC[C@@H](C(=O)[C@@H](C)[C@@H](O)[C@H](C)CCc1ccc(C)c(O)c1C(=O)O)[C@H]1O[C@](CC)([C@H]2CC[C@](O)(CC)[C@H](C)O2)C[C@@H]1C the results were hiPSC survival -4.1, HIF-2a block -47.9, CF NFkB block 76.3*, KKLEB cytotox -50.9*, TWEAK Fn14 block 85.8* and LGR2 inh 70.5*.
`COc1ccccc1-c1cc(C(F)(F)F)nc(S(=O)(=O)CCCC(=O)Nc2cccnc2Cl)n1` gave hiPSC survival -0.7, HIF-2a block 34.1, CF NFkB block 72.5*, KKLEB cytotox -54.8* and TWEAK Fn14 block 81.9*.
Screening COc1ccc(S(=O)(=O)N(C)C[C@H]2Oc3c(NC(=O)Nc4ccccc4)cccc3C(=O)N([C@@H](C)CO)C[C@H]2C)cc1 returned LGR2 inh 12.7.
Screening O=C1C2C3C=CC(C4CC34)C2C(=O)N1/N=C/c1ccc(-c2ccc([N+](=O)[O-])cc2)o1 (configuration not stated) returned hiPSC survival 1.1, HIF-2a block 4.3, CF NFkB block -6.8, KKLEB cytotox -6.4, TWEAK Fn14 block -8.3 and LGR2 inh -10.3.
`CCOC(=O)/C=C(\C)Sc1cc(O)c2ccccc2c1O` gave hiPSC survival -0.7, HIF-2a block 0.2, CF NFkB block 88.5*, KKLEB cytotox -42.7, TWEAK Fn14 block 95.9* and LGR2 inh -6.2.
COc1ccc(S(=O)(=O)Nc2ccc3c(c2)C(=O)N([C@H](C)CO)C[C@@H](C)[C@H](CN(C)C(=O)Nc2ccccc2)OCCCC[C@H](C)O3)cc1 was read as LGR2 inh 17.2.
`COCCCNc1c2c3c(cccc3[nH]c1=O)C(=O)c1ccccc1-2` gave hiPSC survival -2.5, HIF-2a block -68.4, CF NFkB block -124.5, KKLEB cytotox -1.6, TWEAK Fn14 block -61.1 and LGR2 inh 13.1.
`Cc1ccc(S(=O)(=O)N(C)C[C@H]2OCCCC[C@H](C)Oc3ccc(NS(C)(=O)=O)cc3C(=O)N([C@H](C)CO)C[C@@H]2C)cc1` gave LGR2 inh -3.2.
CCc1ccc(CN(C)C(=O)c2cc(COc3cccc4cnccc34)on2)cc1 was read as hiPSC survival -0.1, HIF-2a block -11.6, CF NFkB block 20.5, KKLEB cytotox -6.3, TWEAK Fn14 block 57.5* and LGR2 inh -10.6.
S=C(Nc1cccc(Cl)c1)Nc1cccc2cnccc12 was read as hiPSC survival 0.0, HIF-2a block -39.2, CF NFkB block 1.9, KKLEB cytotox -1.6 and TWEAK Fn14 block 76.2*.
Screening CC(Oc1ccccc1)C(=O)Nc1nc(-c2ccccn2)cs1 (configuration not stated) returned hiPSC survival 0.0, HIF-2a block 4.5, CF NFkB block 17.0, KKLEB cytotox -8.5, TWEAK Fn14 block 10.1 and LGR2 inh 13.4.
`C[C@H](CO)N1C[C@H](C)[C@@H](CN(C)Cc2ccc3c(c2)OCO3)Oc2ccc(NC(=O)Cc3cn(C)c4ccccc34)cc2C1=O` gave LGR2 inh 10.3.
